We go through 4 compounds from PubChem BioAssay (EPA / NIEHS).

Inconclusive results are not listed. Activity calls are given as the source filed them. How the source made its calls, unless noted: active means hit-call score of the fitted dose curve at least 0.9, where 1 is the maximum; inconclusive means response in the unintended direction; inactive means score below 0.9.

The nature of assay [1]: ATG_TGFb_CIS: Attagene CIS-FACTORIAL HepG2 Assay for human Transforming Growth Factor (TGF) (AID 2282967; active means hit-call score of the fitted dose curve at least 0.9, where 1 is the maximum; inactive means score below 0.9). As to conditions: HepG2 Attagene CIS TGFb reporter, mRNA transcription; actives raise or lower the signal. An outline of the steps:
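HepG2 cells transiently transfected with cis-promoter-driven multiplexed reporter units; 24 h compound exposure. Reporter mRNA measured by RT-PCR, 6-FAM labeling, HpaI digestion and capillary electrophoresis; bidirectional fit versus DMSO baseline.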

Assay [2] is described as follows: ATG_VDRE_CIS: Attagene CIS-FACTORIAL HepG2 Assay for human Vitamin D Receptor Element (VDRE) (AID 2282968; active means hit-call score of the fitted dose curve at least 0.9, where 1 is the maximum; inactive means score below 0.9). As to conditions: HepG2 VDRE cis-reporter transcription, actives raise or lower the signal. An outline of the steps:
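In transiently transfected HepG2 liver cells, gain or loss of reporter mRNA after 24 h exposure is scored relative to DMSO, using fluorescence detection by capillary electrophoresis of RT-PCR products.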

Assay [3] has as its target Nuclear receptor subfamily 1 group I member 3 (Homo sapiens) (UniProt Q14994). Put plainly: ATG_CAR_TRANS: Attagene TRANS-FACTORIAL HepG2 Assay for human Constitutive Androstane Receptor (CAR) (AID 2282969).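 Further: activators raise reporter mRNA above DMSO so AC50 marks induction.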 As to conditions: HepG2 Attagene TRANS-FACTORIAL CAR reporter. An outline of the steps: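 Readout is reporter mRNA induction, quantified by fluorescent primer extension and capillary electrophoresis after RT-PCR. Cells were HepG2 transiently carrying chimeric NR-Gal4 constructs with GAL4-UAS reporters, treated for 24 h; activity scored upward from DMSO.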

Assay [4] concerns the target Estrogen receptor (Homo sapiens) (UniProt P03372). Briefly: ATG_ERa_TRANS: Attagene TRANS-FACTORIAL HepG2 Assay for human Estrogen Receptor alpha (ERa) (AID 2282970). Conditions: HepG2 Attagene TRANS ERa GAL4 reporter, mRNA. An outline of the steps:
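After 24 h of compound treatment, RNA from HepG2 cells bearing transfected GAL4-UAS reporter constructs is converted to cDNA, amplified and fluorescently labelled. Capillary electrophoresis resolves the ERa-linked reporter; DMSO serves as negative control.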

The target of assay [5] is Steroid hormone receptor ERR1 (Homo sapiens) (UniProt P11474). Briefly: ATG_ERRa_TRANS: Attagene TRANS-FACTORIAL HepG2 Assay for human Estrogen-Related Receptor alpha (ERRa) (AID 2282971). Conditions: HepG2 Attagene TRANS reporter, ERRa transactivation. An outline of the steps: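 Transfected HepG2, 24 h dosing, ERRa-Gal4 chimera driving GAL4-UAS reporter. Readout: reporter mRNA via RT-PCR plus capillary electrophoresis (fluorescence). Positive direction vs DMSO control.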

For assay [6], the target named is X-box-binding protein 1 (Homo sapiens) (UniProt P17861). Put plainly: ATG_Xbp1_CIS: Attagene CIS-FACTORIAL HepG2 Assay for human X-box Binding Protein 1 (XBP1) (AID 2282972; active means hit-call score of the fitted dose curve at least 0.9, where 1 is the maximum; inactive means score below 0.9). As to conditions: HepG2 XBP1 cis-element reporter, Attagene multiplex; actives raise or lower the signal. An outline of the steps: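 HepG2 cells transiently transfected with multiple cis-element reporter units report endogenous TF activity; 24 h exposure, then reporter mRNA measured by RT-PCR, 6-FAM labelling, HpaI digestion and capillary electrophoresis. Bidirectional fitting versus DMSO.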

A short description of assay [7]: ATG_M_19_TRANS: Attagene TRANS-FACTORIAL HepG2 Assay for M19 Transcription Factor (Internal Marker) (AID 2282974). Conditions: HepG2 Attagene TRANS-FACTORIAL M19 internal marker reporter. An outline of the steps:
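24 h chemical exposure of transiently transfected HepG2 (MRTU library). RNA → oligo(dT) RT → PCR → 6-FAM labelling → HpaI cut → CE fluorescence. Positive-direction fit vs DMSO baseline; background internal-marker readout.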

The nature of assay [8]: ATG_GAL4_TRANS: Attagene TRANS-FACTORIAL HepG2 Assay for GAL4 (Internal Marker) (AID 2282976). Conditions: HepG2 Attagene TRANS GAL4 internal marker reporter. An outline of the steps: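 RT-PCR/capillary electrophoresis readout of reporter mRNA. HepG2, transient MRTU transfection (GAL4-UAS reporters), 24 h compound exposure. Background-control endpoint, positive direction vs DMSO baseline.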

The target of assay [9] is Bile acid receptor (Homo sapiens) (UniProt Q96RI1). Briefly: ATG_FXR_TRANS: Attagene TRANS-FACTORIAL HepG2 Assay for Farnesoid X Receptor (FXR) (AID 2282979).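 Further: hits raise reporter mRNA above DMSO so AC50 marks FXR activation.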 Conditions: HepG2 Attagene TRANS FXR-GAL4 reporter transcription. An outline of the steps: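 Read-out: fluorescent reporter transcripts quantified by capillary electrophoresis after RT-PCR of total RNA. Source cells were HepG2 transiently carrying chimeric NR-GAL4 plus GAL4-UAS reporter units, dosed 24 h. Activity fitted upward relative to DMSO baseline.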

In assay [10] the target is Oxysterols receptor LXR-alpha (Homo sapiens) (UniProt Q13133). Briefly: ATG_LXRa_TRANS: Attagene TRANS-FACTORIAL HepG2 Assay for human Liver X Receptor alpha (LXRa) (AID 2282980). Conditions: HepG2 Attagene TRANS reporter, LXRa transactivation. An outline of the steps: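 Read-out: reporter transcript levels by RT-PCR plus capillary electrophoresis, fluorescence intensity. Transiently transfected HepG2, exogenous NR-GAL4 chimera, GAL4-UAS reporters; 24 h compound exposure. Activity = increase over DMSO negative control.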

Assay [11] can be described thus: ATG_M_32_TRANS: Attagene TRANS-FACTORIAL HepG2 Assay for M32 Transcription Factor (Internal Marker) (AID 2282984).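 Further: transcript level of a background control reporter unit measured by RT-PCR and capillary electrophoresis.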 As to conditions: HepG2 Attagene TRANS M32 internal marker reporter. An outline of the steps: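 Using transiently transfected HepG2 cells exposed to test chemicals for 24 h, reporter transcripts are converted to labelled cDNA fragments and quantified by capillary electrophoresis. DMSO defines the activity baseline.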

Assay [12] addresses Nuclear receptor subfamily 4 group A member 2 (Homo sapiens) (UniProt P43354). Briefly: ATG_NURR1_TRANS: Attagene TRANS-FACTORIAL HepG2 Assay for human Nuclear Receptor Related Protein 1 (NURR1) (AID 2282985). As to conditions: HepG2 Attagene TRANS reporter, mRNA readout. An outline of the steps: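 Cells: HepG2, transiently transfected. Exposure: 24 h. Detection: fluorescence of labelled RT-PCR products separated by capillary electrophoresis; upward fit versus DMSO.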

In assay [13] the target is Transcriptional activator Myb (Homo sapiens) (UniProt P10242). Briefly: ATG_Myb_CIS: Attagene CIS-FACTORIAL HepG2 Assay for human Myeloblastosis (Myb) Proto-Oncogene Transcription Factor (AID 2282986; active means hit-call score of the fitted dose curve at least 0.9, where 1 is the maximum; inactive means score below 0.9). Conditions: HepG2 Attagene CIS-FACTORIAL Myb reporter transcription; actives raise or lower the signal. An outline of the steps: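 HepG2, transient MRTU transfection (cis-element promoters, endogenous TF activity), 24 h compound exposure. Readout: reporter mRNA via RT-PCR, 6-FAM labeling, HpaI digest, capillary electrophoresis. Gain/loss fit vs DMSO.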

For assay [14], the target named is Nuclear respiratory factor 1 (Homo sapiens) (UniProt Q16656). Briefly: ATG_NRF1_CIS: Attagene CIS-FACTORIAL HepG2 Assay for human Nuclear Respiratory Factor 1 (NRF1) Orphan Gene (AID 2282987; active means hit-call score of the fitted dose curve at least 0.9, where 1 is the maximum; inactive means score below 0.9). Conditions: HepG2 NRF1 cis-element reporter, Attagene multiplex; actives raise or lower the signal. An outline of the steps: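 Endogenous NRF1-driven reporter transcription measured in transiently transfected human HepG2 liver cells. Readout: reporter mRNA by RT-PCR and capillary electrophoresis with fluorescence detection, 24 h post-dosing. Gain or loss of signal fitted relative to DMSO baseline.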

Assay [15] has as its target Oxysterols receptor LXR-beta (Homo sapiens) (UniProt P55055). Briefly: ATG_LXRb_TRANS: Attagene TRANS-FACTORIAL HepG2 Assay for human Liver X Receptor beta (LXRb) (AID 2282981). As to conditions: HepG2 Attagene TRANS GAL4-LXRb reporter, mRNA. An outline of the steps:
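Cells: HepG2, transiently transfected with GAL4-UAS reporter units plus LXRb-Gal4 fusion. Treatment: 24 h. Detection: reporter mRNA by RT-PCR, 6-FAM labelling, HpaI digestion, capillary electrophoresis.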

Assay [16] concerns the target Hepatocyte nuclear factor 4-alpha (Homo sapiens) (UniProt P41235). Briefly: ATG_HNF4a_TRANS: Attagene TRANS-FACTORIAL HepG2 Assay for human Hepatocyte Nuclear Factor 4 alpha (HNF4a) (AID 2282982). As to conditions: HepG2 HNF4a transactivation reporter, mRNA readout. An outline of the steps:
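Transfected HepG2 reporter cells are dosed for 24 h; reporter RNA is reverse-transcribed, amplified, fluorescently labelled and HpaI-digested before CE sizing. Positive-direction fit against DMSO.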

A short description of assay [17]: ATG_M_06_TRANS: Attagene TRANS-FACTORIAL HepG2 Assay for M06 Transcription Factor (Internal Marker) (AID 2282983). Conditions: HepG2 Attagene TRANS M06 internal marker reporter. An outline of the steps: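 After a 24 h chemical treatment of transfected HepG2, RNA underwent DNase I treatment, reverse transcription and reporter-specific PCR; labelled, HpaI-digested products were sized by capillary electrophoresis. Signal increase relative to DMSO defined activity.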

The target of assay [18] is Androgen receptor (Homo sapiens) (UniProt P10275). Put plainly: ATG_AR_TRANS: Attagene TRANS-FACTORIAL HepG2 Assay for human Androgen Receptor (AR) (AID 2282973). Conditions: HepG2 Attagene TRANS-FACTORIAL AR reporter transcription. An outline of the steps:
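Readout is reporter transcript abundance, quantified by fluorescent RT-PCR products separated on capillary electrophoresis. Human HepG2 liver cells carried transiently transfected NR-Gal4 chimera plus GAL4-UAS reporter constructs and were dosed for 24 h; activity scored upward versus DMSO.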

For assay [19], the target named is Estrogen-related receptor gamma (Homo sapiens) (UniProt P62508). Briefly: ATG_ERRg_TRANS: Attagene TRANS-FACTORIAL HepG2 Assay for human Estrogen-Related Receptor gamma (ERRg) (AID 2282977).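 Further: hits increase reporter signal over DMSO so potencies reflect activators.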 As to conditions: HepG2 Attagene TRANS reporter, ERRg transactivation. An outline of the steps:
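HepG2 cells transiently transfected with multiplexed GAL4-UAS reporter units and chimeric NR-Gal4 constructs were exposed to test chemicals for 24 h. Reporter mRNA was measured by RT-PCR, 6-FAM primer extension, HpaI digestion and capillary electrophoresis; gain-of-signal versus DMSO.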

Assay [20] deals with Glucocorticoid receptor (Homo sapiens) (UniProt P04150). Put plainly: ATG_GR_TRANS: Attagene TRANS-FACTORIAL HepG2 Assay for human Glucocorticoid Receptor (GR) (AID 2282978).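 Further: activators score as hits since higher reporter transcript over DMSO is fitted.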 Conditions: HepG2 Attagene TRANS GR reporter, mRNA transcription. An outline of the steps: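 Transient MRTU transfection of HepG2 (GAL4-UAS reporters, exogenous NR-GAL4 chimeras), 24 h dosing. Readout: reporter transcript via RT-PCR + capillary electrophoresis fluorescence. Positive direction vs DMSO baseline.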

Nuclear respiratory factor 1 (Homo sapiens), sequence (Q16656 whole entry, looked up): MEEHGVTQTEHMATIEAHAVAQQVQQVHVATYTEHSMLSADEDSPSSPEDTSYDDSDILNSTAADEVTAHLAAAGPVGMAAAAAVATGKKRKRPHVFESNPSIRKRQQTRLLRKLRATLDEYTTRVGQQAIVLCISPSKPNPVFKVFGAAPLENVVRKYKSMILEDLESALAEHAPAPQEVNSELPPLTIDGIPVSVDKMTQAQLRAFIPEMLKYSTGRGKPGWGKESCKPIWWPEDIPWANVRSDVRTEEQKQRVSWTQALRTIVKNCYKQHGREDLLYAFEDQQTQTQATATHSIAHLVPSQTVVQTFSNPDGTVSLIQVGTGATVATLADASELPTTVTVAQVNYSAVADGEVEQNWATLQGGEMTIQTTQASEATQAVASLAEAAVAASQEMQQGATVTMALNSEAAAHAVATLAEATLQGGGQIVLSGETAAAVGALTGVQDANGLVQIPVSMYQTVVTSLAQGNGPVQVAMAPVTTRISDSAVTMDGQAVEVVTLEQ
Transcriptional activator Myb (Homo sapiens), sequence (P10242 whole entry, looked up): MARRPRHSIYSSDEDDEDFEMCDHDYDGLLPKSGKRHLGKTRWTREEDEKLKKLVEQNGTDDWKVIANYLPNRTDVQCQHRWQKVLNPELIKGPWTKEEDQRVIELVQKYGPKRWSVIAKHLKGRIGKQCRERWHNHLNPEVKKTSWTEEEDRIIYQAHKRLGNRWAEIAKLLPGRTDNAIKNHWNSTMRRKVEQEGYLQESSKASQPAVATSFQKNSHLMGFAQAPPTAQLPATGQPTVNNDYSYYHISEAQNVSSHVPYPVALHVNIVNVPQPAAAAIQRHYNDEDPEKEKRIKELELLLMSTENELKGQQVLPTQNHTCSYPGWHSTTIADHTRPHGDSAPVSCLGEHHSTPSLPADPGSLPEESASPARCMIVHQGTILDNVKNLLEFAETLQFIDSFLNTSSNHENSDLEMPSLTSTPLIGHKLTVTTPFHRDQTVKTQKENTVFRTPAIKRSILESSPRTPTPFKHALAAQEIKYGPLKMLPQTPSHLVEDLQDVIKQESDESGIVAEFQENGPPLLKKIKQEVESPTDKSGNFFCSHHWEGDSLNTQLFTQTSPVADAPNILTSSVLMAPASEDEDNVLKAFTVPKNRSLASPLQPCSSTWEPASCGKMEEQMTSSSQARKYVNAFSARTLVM
Nuclear receptor subfamily 1 group I member 3 (Homo sapiens), sequence (Q14994 whole entry, looked up, the tested form may be a part): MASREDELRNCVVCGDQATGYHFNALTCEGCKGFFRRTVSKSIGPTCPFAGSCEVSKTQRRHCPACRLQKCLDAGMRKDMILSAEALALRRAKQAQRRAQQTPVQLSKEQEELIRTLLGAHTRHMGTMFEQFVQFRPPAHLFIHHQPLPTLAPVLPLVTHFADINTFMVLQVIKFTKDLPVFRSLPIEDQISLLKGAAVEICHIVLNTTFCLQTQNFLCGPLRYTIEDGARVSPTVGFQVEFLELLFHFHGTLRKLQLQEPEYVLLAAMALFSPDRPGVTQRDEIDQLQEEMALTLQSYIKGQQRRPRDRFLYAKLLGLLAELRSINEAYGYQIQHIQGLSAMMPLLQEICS
Bile acid receptor (Homo sapiens), sequence (Q96RI1 whole entry, looked up, the tested form may be a part): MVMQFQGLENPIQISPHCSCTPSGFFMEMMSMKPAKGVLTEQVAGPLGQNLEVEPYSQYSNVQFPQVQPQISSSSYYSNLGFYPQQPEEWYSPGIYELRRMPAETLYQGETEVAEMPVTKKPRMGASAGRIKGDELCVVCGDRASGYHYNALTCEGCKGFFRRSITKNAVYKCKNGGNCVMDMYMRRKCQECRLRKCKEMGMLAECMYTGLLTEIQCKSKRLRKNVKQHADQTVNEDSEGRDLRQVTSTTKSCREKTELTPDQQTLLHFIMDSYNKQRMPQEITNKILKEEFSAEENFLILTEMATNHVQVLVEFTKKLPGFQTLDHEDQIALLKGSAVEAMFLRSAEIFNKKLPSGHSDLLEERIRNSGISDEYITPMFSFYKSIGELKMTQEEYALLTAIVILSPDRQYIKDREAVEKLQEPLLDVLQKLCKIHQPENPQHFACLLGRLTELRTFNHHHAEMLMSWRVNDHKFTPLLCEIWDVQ
X-box-binding protein 1 (Homo sapiens), sequence (P17861 whole entry, looked up): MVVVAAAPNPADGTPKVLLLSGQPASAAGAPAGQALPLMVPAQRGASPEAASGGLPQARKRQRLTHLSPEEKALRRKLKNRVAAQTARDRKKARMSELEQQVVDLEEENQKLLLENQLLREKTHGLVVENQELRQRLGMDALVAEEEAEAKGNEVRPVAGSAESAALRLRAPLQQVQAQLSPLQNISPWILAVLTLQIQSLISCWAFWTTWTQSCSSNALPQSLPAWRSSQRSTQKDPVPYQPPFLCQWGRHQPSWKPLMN
Estrogen receptor (Homo sapiens), sequence (P03372 whole entry, looked up, the tested form may be a part): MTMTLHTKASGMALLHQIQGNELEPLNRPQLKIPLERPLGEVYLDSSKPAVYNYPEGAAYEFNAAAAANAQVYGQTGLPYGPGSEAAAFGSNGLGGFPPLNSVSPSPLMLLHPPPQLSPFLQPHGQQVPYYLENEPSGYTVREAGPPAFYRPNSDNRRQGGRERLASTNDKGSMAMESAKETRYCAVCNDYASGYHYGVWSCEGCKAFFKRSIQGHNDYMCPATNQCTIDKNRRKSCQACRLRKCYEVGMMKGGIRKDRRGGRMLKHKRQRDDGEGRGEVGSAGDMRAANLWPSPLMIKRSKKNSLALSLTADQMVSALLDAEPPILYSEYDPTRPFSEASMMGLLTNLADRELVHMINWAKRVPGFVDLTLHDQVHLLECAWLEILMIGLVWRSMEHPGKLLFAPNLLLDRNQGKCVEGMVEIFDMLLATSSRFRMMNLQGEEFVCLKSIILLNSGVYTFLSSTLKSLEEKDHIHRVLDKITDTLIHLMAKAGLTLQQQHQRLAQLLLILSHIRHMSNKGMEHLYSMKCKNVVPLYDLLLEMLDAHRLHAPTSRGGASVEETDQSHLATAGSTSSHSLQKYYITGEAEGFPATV
Hepatocyte nuclear factor 4-alpha (Homo sapiens), sequence (P41235 whole entry, looked up): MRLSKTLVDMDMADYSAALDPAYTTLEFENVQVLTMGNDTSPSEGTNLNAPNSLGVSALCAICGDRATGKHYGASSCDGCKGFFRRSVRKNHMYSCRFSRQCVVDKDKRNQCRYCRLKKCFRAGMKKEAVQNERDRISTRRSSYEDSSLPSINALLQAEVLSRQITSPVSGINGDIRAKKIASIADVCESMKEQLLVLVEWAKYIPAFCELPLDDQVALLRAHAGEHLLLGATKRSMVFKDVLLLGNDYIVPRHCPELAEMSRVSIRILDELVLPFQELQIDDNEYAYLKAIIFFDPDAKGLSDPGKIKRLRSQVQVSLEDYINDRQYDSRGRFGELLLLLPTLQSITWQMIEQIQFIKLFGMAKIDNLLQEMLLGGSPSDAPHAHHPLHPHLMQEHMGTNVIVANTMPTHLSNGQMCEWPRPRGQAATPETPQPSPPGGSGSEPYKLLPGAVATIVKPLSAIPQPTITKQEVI
Oxysterols receptor LXR-alpha (Homo sapiens), sequence (Q13133 whole entry, looked up, the tested form may be a part): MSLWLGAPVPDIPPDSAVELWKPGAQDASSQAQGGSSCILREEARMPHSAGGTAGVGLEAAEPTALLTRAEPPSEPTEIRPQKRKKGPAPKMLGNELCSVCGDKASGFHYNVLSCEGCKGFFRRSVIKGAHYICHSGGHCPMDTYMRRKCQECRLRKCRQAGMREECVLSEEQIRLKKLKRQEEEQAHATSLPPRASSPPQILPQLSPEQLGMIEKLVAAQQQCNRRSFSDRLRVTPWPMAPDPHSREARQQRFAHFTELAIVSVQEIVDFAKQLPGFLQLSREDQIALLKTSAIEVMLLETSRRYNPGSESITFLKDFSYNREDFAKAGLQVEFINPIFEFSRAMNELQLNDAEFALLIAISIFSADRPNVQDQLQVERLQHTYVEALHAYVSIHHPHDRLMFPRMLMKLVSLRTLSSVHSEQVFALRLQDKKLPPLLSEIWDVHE
Nuclear receptor subfamily 4 group A member 2 (Homo sapiens), sequence (P43354 whole entry, looked up): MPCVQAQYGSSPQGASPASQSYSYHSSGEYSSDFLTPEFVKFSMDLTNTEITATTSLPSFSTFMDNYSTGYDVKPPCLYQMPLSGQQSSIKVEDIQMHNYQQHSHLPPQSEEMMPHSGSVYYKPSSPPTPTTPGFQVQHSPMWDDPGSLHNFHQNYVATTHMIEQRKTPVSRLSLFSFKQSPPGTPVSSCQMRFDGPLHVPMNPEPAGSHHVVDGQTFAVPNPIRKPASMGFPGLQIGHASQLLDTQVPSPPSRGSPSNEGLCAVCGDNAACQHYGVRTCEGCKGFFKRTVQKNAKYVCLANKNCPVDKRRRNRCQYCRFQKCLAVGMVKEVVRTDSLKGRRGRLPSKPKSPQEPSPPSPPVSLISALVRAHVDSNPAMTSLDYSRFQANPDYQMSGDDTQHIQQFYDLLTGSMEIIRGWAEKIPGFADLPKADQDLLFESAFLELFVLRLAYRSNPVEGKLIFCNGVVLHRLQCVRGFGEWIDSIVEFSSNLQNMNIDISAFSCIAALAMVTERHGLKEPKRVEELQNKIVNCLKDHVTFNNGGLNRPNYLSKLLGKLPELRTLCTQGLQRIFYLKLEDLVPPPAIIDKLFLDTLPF
Steroid hormone receptor ERR1 (Homo sapiens), sequence (P11474 whole entry, looked up, the tested form may be a part): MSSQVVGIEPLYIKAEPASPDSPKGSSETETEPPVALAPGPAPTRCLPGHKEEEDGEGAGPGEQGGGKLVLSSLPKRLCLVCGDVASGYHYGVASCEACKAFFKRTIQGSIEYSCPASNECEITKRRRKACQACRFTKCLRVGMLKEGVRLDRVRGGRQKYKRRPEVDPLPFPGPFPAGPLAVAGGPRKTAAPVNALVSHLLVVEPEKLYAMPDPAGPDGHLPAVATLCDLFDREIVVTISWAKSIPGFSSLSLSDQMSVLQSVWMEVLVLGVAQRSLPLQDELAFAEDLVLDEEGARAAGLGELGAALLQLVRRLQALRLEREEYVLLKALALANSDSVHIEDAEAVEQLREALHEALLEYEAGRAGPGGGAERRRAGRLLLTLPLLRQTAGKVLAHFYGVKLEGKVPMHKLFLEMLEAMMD

For the compound `Cc1ccccc1OP(=O)(Oc1ccccc1)Oc1ccccc1`, the outcome in [1], in assay [3], in [5], in assay [6], in assay [7] and in assay [8] was inactive. The result in assay [9], in assay [10], in [11], in assay [13] and in assay [14] was inactive. For the same compound, the AC50 (usually the concentration giving half of the maximal activity seen) was 1.25 µM (active) in [2], 3.57 µM (active) in assay [4] and 25.2 µM (active) in assay [12].

Turning to `c1csc(-c2ccc(-c3cccs3)s2)c1`, the AC50 is 6.2 µM (active) in assay [1]; 3.41 µM (active) in assay [2]; 6.62 µM (active) in assay [3]; 4.23 µM (active) in [4]; 2.54 µM (active) in [6]; 3.59 µM (active) in [12]. In addition, the result in assay [7], in assay [9], in assay [10], in assay [15], in [16] and in assay [11] was inactive. The compound was classed as inactive in [13] and in [14].

Regarding `CC(C)[C@@H](Nc1ccc(C(F)(F)F)cc1Cl)C(=O)OC(C#N)c1cccc(Oc2ccccc2)c1` (stereo not given in full), the compound was classed as inactive in assay [1], in assay [3], in assay [4], in [6], in assay [7] and in [9]. For the same compound, the call in assay [16], in [17], in [13] and in assay [14] was inactive. Also, the AC50 in assay [2] is 0.734 µM (active).

As for `Cc1ccc(OP(=O)(Oc2ccc(C)cc2C)Oc2ccc(C)cc2C)c(C)c1`, the compound was classed as inactive in assay [1], in assay [3], in [4], in [5], in assay [6] and in assay [18]. Besides, the compound was classed as inactive in assay [7], in assay [8], in assay [19], in assay [20], in assay [9] and in [17]. The compound was classed as inactive in [11], in [13] and in assay [14]. In addition, in assay [2], the half-maximal activity concentration (AC50) is 0.534 µM (active).
